Out of some 310,000 compounds screened, about 14,000 (4.5%) showed an effect of 50% or more. The effect is printed as a negative number. The sample holds strong results, similar compounds and a random draw of the others, so the mix is not that of the screen.
What follows are molecules tested against human ether-à-go-go-related gene (hERG) potassium channel (human, UniProt Q12809) (assay: primary screen, population patch clamp on CHO cells stably expressing hERG; higher = less effect of the substance).
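Also: peak tail current of the secondary pulse compared with the same well before compound.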

Sequence of human ether-à-go-go-related gene (hERG) potassium channel (Q12809 whole entry, looked up): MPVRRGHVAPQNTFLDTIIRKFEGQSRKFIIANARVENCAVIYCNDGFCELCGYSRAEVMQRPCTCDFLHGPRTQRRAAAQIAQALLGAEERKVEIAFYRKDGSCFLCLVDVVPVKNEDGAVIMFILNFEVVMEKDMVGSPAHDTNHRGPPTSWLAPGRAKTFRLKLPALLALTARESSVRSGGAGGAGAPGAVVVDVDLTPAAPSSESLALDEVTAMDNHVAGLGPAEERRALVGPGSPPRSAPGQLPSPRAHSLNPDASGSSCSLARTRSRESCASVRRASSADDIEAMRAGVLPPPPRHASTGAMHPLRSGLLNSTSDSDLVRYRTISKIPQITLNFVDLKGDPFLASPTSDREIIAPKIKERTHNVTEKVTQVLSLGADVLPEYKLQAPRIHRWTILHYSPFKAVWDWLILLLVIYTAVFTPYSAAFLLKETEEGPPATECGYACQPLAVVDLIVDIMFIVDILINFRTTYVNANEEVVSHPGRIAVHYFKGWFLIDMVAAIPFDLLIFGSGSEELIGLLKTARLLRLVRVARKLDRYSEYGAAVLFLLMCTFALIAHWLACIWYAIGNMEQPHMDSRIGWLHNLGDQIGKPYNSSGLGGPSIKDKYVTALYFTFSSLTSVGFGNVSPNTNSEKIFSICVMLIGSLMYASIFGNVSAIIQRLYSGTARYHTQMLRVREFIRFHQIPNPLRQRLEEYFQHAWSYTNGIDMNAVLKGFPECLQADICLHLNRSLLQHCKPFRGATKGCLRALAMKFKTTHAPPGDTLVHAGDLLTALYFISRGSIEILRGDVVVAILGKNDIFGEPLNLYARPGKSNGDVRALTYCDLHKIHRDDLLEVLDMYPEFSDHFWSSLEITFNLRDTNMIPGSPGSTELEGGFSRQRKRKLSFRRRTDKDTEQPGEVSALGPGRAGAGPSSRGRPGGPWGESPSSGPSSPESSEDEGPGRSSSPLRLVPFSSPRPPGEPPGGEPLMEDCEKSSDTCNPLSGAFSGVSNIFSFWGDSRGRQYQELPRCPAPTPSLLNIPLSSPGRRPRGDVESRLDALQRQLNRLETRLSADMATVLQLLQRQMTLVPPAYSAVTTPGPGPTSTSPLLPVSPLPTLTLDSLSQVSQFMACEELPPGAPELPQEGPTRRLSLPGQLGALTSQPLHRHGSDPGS

Structure (SMILES)	hERG current change (%, negative = inhibition) at 10uM
[Cl-].c1ccc(CC[C@@H]2CC[C@@H](CCc3ccccc3)N2)cc1	-66%
CC1(C)CC(=O)C(C=NCCN2CCN(C(=S)Nc3cccc(Cl)c3)CC2)=C(O)C1	-66.3%
CCOc1ccc(-n2c(-c3ccc(Cl)cc3)c[n+]3c2SCC3)cc1.[Br-]	-80.9%
CC(C)C1=C2OC(N)=C(C#N)C(C#N)=C2C(C)CC1 (stereo not drawn)	9.98%
CC(C)N1CCN(C(=O)c2ccc([N+](=O)[O-])cc2)CC1	-39.8%
Cc1cccc(Cn2c(N3CCN(CCO)CC3)nc3c2c(=O)[nH]c(=O)n3C)c1	-23.5%
CC(C)(C)NC(=O)NC(=O)C[n+]1ccc(Cc2ccc([N+](=O)[O-])cc2)cc1.[Cl-]	-5.27%
COc1cc(/C=N/NC(=O)c2cc(C)n(-c3ccc(F)cc3)c2C)cc(OC)c1O	-13.4%
COCCNC(=S)N1CCC(NC(=O)c2ccco2)CC1	15.7%
CC(O)c1nc2ccccc2n1CC(=O)Nc1ccc(F)cc1Cl (stereo not drawn)	14.2%
Brc1cccc(OCCN2CCc3ccccc3C2)c1.Cl	-5.84%
Cc1cc(=O)[nH]c(NN)n1	6.39%
Cc1cccc(C(=O)N2CC3(C)CC2CC(C)(C)C3)c1 (stereo not drawn)	0.368%
C=CCCN(Cc1ccccc1)S(=O)(=O)c1ccccc1Br	3.42%
COc1cc(C(=O)OCC(=O)Nc2ccc(SC(F)F)cc2)cc(OC)c1OC	-55.7%
COc1cc(/C=C(/NC(=O)c2ccccc2)C(=O)Nc2cccc(O)c2)c([N+](=O)[O-])cc1OC	0.394%
CCCC[N+]12C3C[C@H](C4[C@H](O)[C@]5(C[C@@H]41)c1ccccc1N(C)[C@@H]35)[C@H](CC)[C@H]2O.[I-] (stereo partly drawn)	-56.4%
Cn1c(=O)c2c(ncn2CC(=O)OCc2ccccc2)n(C)c1=O	-6.21%
O=C(CN1CCC(NC(=O)c2ccccc2)CC1)NCc1ccccc1F	-20.6%
Cc1cccn2c(=O)c3cc(C(=O)NCC4CCCO4)c(=N)n(CCN4CCOCC4)c3nc12 (stereo not drawn)	-69.4%
CN1CCN(C(=O)C2CCN(c3ncnc4c3nc3n4CCCCC3)CC2)CC1	17.7%

Structure (SMILES)	hERG current change (%, negative = inhibition) at 10uM
O=C1CCN(CCc2ccccc2)CCN1[C@H](CSc1ccccc1)c1ccccc1	-78.7%
COc1cccc(CNC(=O)CSC(=S)N2CCCC2)c1	2.79%
O=C(NCCN1CCOCC1)C(=O)NCc1ccc2c(c1)OCO2	22.8%
Cc1ccnc(NC(=O)c2ccc(Cl)c(S(=O)(=O)N3CCCCC3)c2)c1	-79.1%
COc1cccc(N2CCN(C(=O)CCc3nnc4ccc(N5CCOCC5)nn34)CC2)c1	-7.05%
CC(C)(C)c1ccc(C(=O)N2CCC(=O)N(C(CO)Cc3ccccc3)CC2)cc1 (stereo not drawn)	-16.7%
COC(=O)[C@@]1(Cc2ccc(OC)cc2)[C@H]2c3cc(C(=O)N4CCCC4)n(Cc4c(CO)[nH]cc(C)c4=O)c3C[C@H]2CN1C(=O)c1ccccc1	3.94%
CCc1nc2ccc(C(=O)N3CCN(c4ccc([N+](=O)[O-])cc4)CC3)cc2nc1CC	-72.1%
CCOC(=O)c1ccc(CC2SC(N)=NC2=O)cc1 (stereo not drawn)	2.63%
Cc1ccccc1S(=O)(=O)Cc1ccc(C(=O)NC2CCCCC2)o1	-1.84%
CCN(Cc1ccccc1)Cc1ccc(OCc2ccccc2)c(OC)c1	-31.2%
Cc1ccc2nc(Cl)c(/C=N/NC(=O)[C@H]3C[C@@H]3c3ccccc3)cc2c1	19.5%
Cc1ccc(-n2c(SCC(=O)Nc3ccc4c(c3)OCO4)nnc2-c2ccoc2C)cc1	-42.2%
CC1(C)CC(NCc2ccccc2)CCO1.Cl (stereo not drawn)	5.1%
COc1cccc(N2CCN(c3ccc4nnc(CCC(=O)N5CCC(C)CC5)n4n3)CC2)c1	-66.4%
CCOc1ccc2[nH]c3c(N4CCN(c5ccccn5)CC4)ncnc3c2c1	-59.4%
COCCCN(C(=O)CSCC(=O)Nc1cccc(C)c1)c1c(N)n(Cc2ccccc2)c(=O)[nH]c1=O	11.3%
CCCCCNCc1ccc(Br)cc1.Cl	-33.3%
O=C(CSc1nc2c(sc3ccccc32)c(=O)n1CCCN1CCOCC1)NCC1CCCO1 (stereo not drawn)	-14.3%
N#CC1=C(N)N(c2ccccc2)C(c2cccc([N+](=O)[O-])c2)C1(C#N)C#N (stereo not drawn)	-29.6%
COc1ccccc1/C=C/CN1CCSCC1	-3.74%

Structure (SMILES)	hERG current change (%, negative = inhibition) at 10uM
COc1ccc(CNc2ccc(-c3ccccc3OC)nn2)cc1	-13.1%
O=C(N/N=C/c1cccnc1)c1cccc(Br)c1	10.4%
CN1C=CC=C/C1=C1\SC(=S)N(N)C1=O	26.4%
O=C(Oc1cc2oc(=O)cc(-c3ccccc3)c2cc1Cl)C1CCCCC1	4.05%
Cc1ccc([N+](=O)[O-])cc1-c1ccc(/C=N/NC(=O)CN2CCOCC2)o1	-38.9%
CN(C)S(=O)(=O)c1cccc(NC(=O)C2Cc3ccccc3CN2C(=O)c2ccccc2)c1 (stereo not drawn)	4.2%
C/C(=N\NC(=O)c1ccco1)c1cc2ccccc2o1	-9.09%
COC(=O)c1ccccc1NC(=O)CN1CCC(n2nnc3cc(F)ccc32)CC1	-14.3%
O=C(NCC12CC3CC(C1)CC(CNC(=O)N1CCCC1)(C3)C2)N1CCCC1	-3.73%
Cc1[nH]c(C)c(S(=O)(=O)N2CCN(c3ccccc3)CC2)c1C(=O)N1CCCC1	-10.4%
CCN(CC(=O)Nc1c(F)cccc1F)C(=O)c1cc([N+](=O)[O-])ccc1N1CCCCC1	-10.6%
C/C(N)=C(/C#N)C(=O)CSc1cc(C)c2cc(C)cc(C)c2n1	2.54%
O=C(CN1CCCCCC1)NCCN1C(=O)S/C(=C\c2ccccc2Cl)C1=O	-9.34%
CC(C)C(NC(=O)c1ccc2c(c1)OCO2)C(=O)N/N=C\c1ccco1 (stereo not drawn)	2.3%
CCN(CC)Cc1cc(C(C)=O)ccc1OCC(C)C	-31.5%
COc1cc2cccc(OC)c(=O)c2c(O)c1OC	-1.84%
COc1ccc(C2C(C#N)=C(SC)NC3=C2C(=O)CC(C)(C)C3)cc1 (stereo not drawn)	-15.4%
Cl.OC(CN1C2=NCCN2c2ccccc21)c1ccc2c(c1)OCO2 (stereo not drawn)	-63.6%
Cc1nc(Nc2nc3ccccc3o2)nc(C)c1C	10.3%
CCC(C)NC(=O)C1CCN(S(=O)(=O)c2cc([N+](=O)[O-])ccc2Cl)CC1 (stereo not drawn)	-0.184%
CC1CCC2(CC1)NC(=O)N(CC(=O)N(Cc1ccccc1)C(C)(C)C)C2=O (stereo not drawn)	10.6%

Structure (SMILES)	hERG current change (%, negative = inhibition) at 10uM
c1ccc(CN(Cc2ccccc2)c2ncnc3c2nnn3Cc2ccccc2)cc1	7.63%
CCCOc1ccc(OCCOCCN2CCc3ccccc3C2)cc1	-64.7%
Cc1ccc(C(=O)OCC(=O)Nc2ccc3[nH]c(=O)[nH]c3c2)cc1S(=O)(=O)N1CCOCC1	4.19%
CCN(Cc1nc2ccccc2c(=O)[nH]1)Cc1cc(=O)oc2cc(OC)ccc12	-51.1%
O=[N+]([O-])c1ccc(N2CCCCCC2)c([N+](=O)[O-])c1	3.24%
Cc1nn(C)c(C)c1CCC(=O)NC1CC(C)(C)Cc2c1cnn2-c1ccccc1 (stereo not drawn)	-28.1%
COc1ccc(/C(O)=C2/C(=O)C(=O)N(CCN(C)C)C2c2ccc(F)cc2)cc1Cl (stereo not drawn)	13.8%
NNC(=O)CC12CC3CC(C1)CC(n1ncnn1)(C3)C2	-15.1%
Cc1ccc(C(=O)Nc2cc(C)c(OCC(=O)N3CCOCC3)c(C)c2)cc1	-11.3%
CCSc1nnc(SCC(=O)N2CCN(C(=O)c3ccco3)CC2)s1	-33.4%
CC(C)(C)c1ccc(C(=O)c2c[nH]c(C(=O)NCCc3ccccn3)c2)cc1	15.1%
Cc1ccc(/C=C(\NC(=O)c2ccccc2)C(=O)NCC2CCCO2)o1 (stereo not drawn)	-5.4%
COc1cccc(CC2(CO)CCCN(Cc3ccc4c(c3)OCCO4)C2)c1 (stereo not drawn)	-58.5%
O=C(CN1C(=O)NC2(CCCc3ccccc32)C1=O)NCc1cccs1 (stereo not drawn)	6.2%
CN(C)S(=O)(=O)c1cccc(-c2nn(-c3ccccc3)cc2/C=C(/C#N)C(=O)NCc2ccco2)c1	-26.9%
O=C(Nc1ccc2ccccc2c1)c1ccc(NS(=O)(=O)c2ccc(Br)s2)cc1	12%
CCOC(=O)N1CCN(Cc2nc3cc(NC(=O)CC)ccc3n2CC)CC1	9.4%
COc1ccc(C2c3c(ncn(Cc4ccco4)c3=N)Oc3ccc4ccccc4c32)cc1 (stereo not drawn)	-7.04%
CCCn1c(SCC(=O)Nc2nonc2C)nnc1-c1ccoc1C	-8.43%
Cc1ccc(NC(=O)CSc2nnc(Cc3ccccc3)c(=O)[nH]2)c(C)c1	-51.4%
CCC(C(=O)Nc1ccc2c(c1)OCCO2)c1ccccc1 (stereo not drawn)	13.4%

Source: article PMC4336329 (PLoS ONE, 2015)
